Experimental findings from PubChem BioAssay AID651820 (National Center for Advancing Translational Sciences (NCATS), 2012) are described below.

The campaign covered roughly 340,000 compounds. About 12,000 (3.5%) were called active. Another 18% or so got no clear call; they are omitted. The sample as a whole holds a higher share of actives than the screen did. Unmarked numbers belong to inactive results. Calls follow the shape of the dose curve; as a rule, active = well fitted inhibition curve with a large enough effect; inconclusive = small, poorly fitted or top-dose-only effect, or another doubt; inactive = no such curve, though single readings can be large or run the other way.
% is scaled to controls: 0 for no effect and ±100 for the full control effect; potency is read from the fitted curve at half-maximal effect.

This assay in a line: qHTS Assay for Inhibitors of Hepatitis C Virus (HCV). As to conditions: Huh7.5.1 HCVcc-Cre infection, luciferase reporter, 44 h; series mostly up to 41.8 µM; activity change, negative = inhibition: at the top concentration. A digest of the protocol: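 Antiviral activity was scored by luciferase reporter output from cells infected with HCVcc-Cre (~0.5 moi) in presence of compound, 44 h infection period, cells seeded 1,000/well 4 h prior.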
Consider `O=C(CCl)Nc1ccc(Sc2ccc(NC(=O)CCl)cc2)cc1`, for which the Potency is 3.98 µM (active). With `COc1ccccc1OCc1ccc(C(=O)N2CCN(C)CC2)o1`, the “activity change, negative = inhibition” value was 10.2%. As for `CCCn1c2ccccc2c2cnn(CC(=O)NCCCN3CCCCC3CC)c(=O)c21` (stereo not drawn), the Potency is 11.2 µM (active).

For the molecule `CCOC(=O)c1csc(NC(=O)c2ccc(S(=O)(=O)N3CCCC3)cc2)n1`, the “activity change, negative = inhibition” value was -8.37%. Same read-out and setting: the same measure for `O=C1NC(=O)C(CCc2ccccc2)(c2ccccc2)N1` (stereo not drawn): -0.263%; for `Cn1c(SCC(=O)Nc2ccc(N3CCOCC3)cc2)nnc1C(F)(F)F`: -2.32%; for `COc1ccccc1OCCCCCCN1CCN(C)CC1`: -18.9%. Consider `CCOc1cccc2cc(C(=O)OCC(=O)Nc3c(C)cccc3CC)c(=O)oc12`, for which the “activity change, negative = inhibition” value was 7.95%. On the same count and under the same terms, the value for `O=C(NCCc1ccccc1)C1CCN(S(=O)(=O)c2ccc(Br)s2)CC1` was 5.95%. Consider `CCOc1ccc(NC(=O)CN(C)C(=O)Cc2sc(C)nc2-c2ccc(F)cc2)cc1OCC`, for which the “activity change, negative = inhibition” value is -12.3%.

As to `C/C(=N\NC(=O)Cc1ccc(Cl)cc1)c1ccccn1`, the Potency is 7.08 µM (active). `Cc1c(-c2ccccc2)nc(N)c(C#N)c1-c1cccs1`: the “activity change, negative = inhibition” value is 17.7%. `COc1ccc(-n2nc(C(=O)NCC(=O)N3CCN(c4ccccc4OC)CC3)c3ccccc3c2=O)c(OC)c1`: the “activity change, negative = inhibition” value was -14%.

Turning to `COc1cc(F)c(C2=CC(=O)CC(C)(C)C2)cc1F`, the “activity change, negative = inhibition” value was 0.584%. On the same count and under the same terms, the same measure for `Cc1ccc(NC(=O)COC(=O)CN2CCCCCC2=O)c(C)c1`: 4.62%; for `O=[N+]([O-])c1ccc(NS(=O)(=O)c2ccccc2)c(Cl)c1`: -7.59%; for `COc1ccccc1C(=O)c1ccccc1C(=O)c1ccccc1`: -3.41%. On the same count and under the same terms, the value for `O=C(CN1CCN(c2ccccc2O)CC1)NC(=O)NCc1ccccc1` was -28.3%; that for `CC1(C)CC(=O)c2ccc(O)cc2O1` was -1.61%; that for `O=C(CN1C(=O)NC2(CCCCCC2)C1=O)NCc1ccc(F)cc1` was 3.95%.

For `CC1CCCCC1NC(=O)/C(C#N)=C/C=C/c1ccccc1[N+](=O)[O-]` (stereo not drawn), the Potency was 11.2 µM (active).

On to `CCC(C)(C)n1nnnc1C(c1cccs1)N1CCN(c2nc3ccccc3s2)CC1` (stereo not drawn), for which the Potency was 10 µM (active). For `Cc1nnc(NC(=O)Nc2ccc(Cl)c(Cl)c2)s1`, the Potency is 14.1 µM (active). Consider `c1ccc2c(c1)CSc1sccc1C2=C1CCNCC1`, for which the Potency was 15.8 µM (active). As to `O=C(Nc1ccccc1Cl)Nn1cnnc1`, the “activity change, negative = inhibition” value is 22.4%. Same read-out and setting: the value for `Cc1cc(C)cc(OCC(=O)OCC(=O)NC2CCCC2)c1` was 21.1%. Turning to `CC1(C)NC(=O)N(CC(=O)N2CCN(S(=O)(=O)c3ccccc3F)CC2)C1=O`, the “activity change, negative = inhibition” value is 18.4%. Still for that read-out and setting: the same measure for `O=C(COC(=O)c1cccnc1Cl)NC12CC3CC(CC(C3)C1)C2`: 15%; for `CCCCOC(=O)Cn1c(=N)n(CCN(CC)CC)c2ccccc21`: 6.51%; for `Cc1cccc(C)c1NC(=O)COC(=O)c1c(C)nn(-c2ccccc2)c1C`: -29.5%. Take `Cc1ccc(S(=O)(=O)N2CCN(C(=O)c3ccc(-n4cncn4)c([N+](=O)[O-])c3)CC2)cc1`: the “activity change, negative = inhibition” value was -1.61%. On the same count and under the same terms, the same measure for `CN(Cc1ccccc1)C(=O)COC(=O)/C=C/c1ccc2c(c1)OCO2`: -6.21%. With `Cc1ccccc1-n1nnc2c(=O)oc3ccccc3c21`, the Potency is 35.5 µM (active). `CC(C)c1cc(C(=O)O)n[nH]1`: the “activity change, negative = inhibition” value was 13.7%. On the same count and under the same terms, the value for `Cc1ccc(S(=O)(=O)N2CCCCC2)cc1NC(=O)[C@@H]1CCCN1C(=O)c1cccs1` was -2.57%; that for `O=C(COC(=O)CCOc1ccccc1)Nc1cc(S(=O)(=O)N2CCCCC2)ccc1Cl` was 22.5%.

As for `NC(=O)NC(=O)C(OC(=O)CCNS(=O)(=O)c1ccccc1)c1ccccc1` (stereo not drawn), the “activity change, negative = inhibition” value is 22.6%.

For `CC(Oc1ccc(Br)cc1)C(=O)NC1CCCCCC1` (stereo not drawn), the “activity change, negative = inhibition” value was -2.46%. The same measure, in the same setting: the value for `Cn1c(=O)[nH]c2c(c(C(=O)O)nn2C)c1=O` was 7.31%.

As to `O=C(Nc1ccccc1-c1nnn(CC(=O)N2CCN(c3ccccc3)CC2)n1)c1cccs1`, the Potency is 12.6 µM (active). On to `O=C(c1ccccc1)N1CCN(c2ccc([N+](=O)[O-])c(NCc3ccco3)c2)CC1`, for which the Potency was 8.91 µM (active). In the case of `COc1ccc(C)cc1NC(=O)NCc1ccccn1`, the “activity change, negative = inhibition” value is 0.829%. As for `CCN1CCN(CCCCOc2ccccc2F)CC1`, the “activity change, negative = inhibition” value was -5.52%. Still for that read-out and setting: the value for `CCOc1ccc(S(=O)(=O)N2CCN(C(=O)c3oc4ccccc4c3C)CC2)cc1` was -5.95%. Same read-out and setting: the value for `COc1ccc(CNC(=O)COC(=O)c2ccc(C)c(S(=O)(=O)N3CCOCC3)c2)cc1OC` was -3.02%; that for `Oc1cc2c(cc1CN1CCN(c3ccccc3)CC1)OCO2` was -1.36%.

As to `O=C(Nc1ccc(NC(=O)c2ccccc2F)cc1)c1ccccc1F`, the “activity change, negative = inhibition” value is 4.39%. Same read-out and setting: the value for `CC(=O)Nc1ccc(-c2cn3cccnc3n2)cc1` was 7.55%; that for `COc1ccccc1OCCNC(=O)c1cc([N+](=O)[O-])cc([N+](=O)[O-])c1` was 10.3%. In the case of `Cc1cc(-c2cccs2)nc(-n2cccc2)n1`, the Potency is 5.01 µM (active). In the case of `COc1ccccc1/C=C/C(=O)NC(=S)N1CCOCC1`, the “activity change, negative = inhibition” value was 0.814%. Consider `COc1ccc2c(c1)O/C(=C\c1ccccc1O)C2=O`, for which the “activity change, negative = inhibition” value was 2.33%.

`CCCOc1ccc(Cc2c(Cl)nc(SC)nc2NC)cc1`: the Potency was 2.82 µM (active).
